Screens as filed in PubChem.
A selection: hits, their analogues and other compounds. The true share with any hit is near 5.4%.
IMPase Li cell: IMPase inhibition in cells with lithium potentiation. CHO-M1 cells, IP1 TR-FRET (IP-One), carbachol + lithium. Potency, µM (highest dose often 59.4 µM), inactives show top-dose activity, negative = IMPase inhibition, most hits filed as inhibitors. actives 0.35% (n = 210,000). AID 1457;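 note: IP1 builds up when IMPase is blocked and the TR-FRET signal falls; potency is the fitted concentration of half-maximal effect; plate controls were basal vehicle for no effect and high inhibitor control for full effect; nearly all actives have a fitted effect of over 50% in size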
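Steps: plate 2000 CHO-M1 cells per well and culture 16–30 h; add compound and lithium; incubate 30 min, 37C; add d2-IP1 tracer and Eu cryptate anti-IP1 antibody in lysis buffer; read after 10 min at room temperature.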
IMPase inh: cell-permeable inhibitors of inositol monophosphatase (IMPase) | P97697 | CHO-M1 cells, IP1 accumulation, HTRF TR-FRET ratio | inhibition (IP1 accumulation), % at 46.1 µM | 120,000 tested, under 10 active | AID 901; active = well fitted curve in the direction sought with a large enough effect in the signal ratio, not every such curve was filed as active; inconclusive = small, poorly fitted or top-dose-only effect, or a change in a side signal; inactive = no such curve, though single readings can be large or run the other way; the % refers to the signal ratio;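 note: cells stimulated with carbachol in lithium chloride buffer; plate controls were DMSO basal wells for no effect and reference inhibitor wells for full effect; higher means more IMPase inhibition seen as more IP1 and lower FRET ratio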
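Carbachol-driven Gq signalling in CHO-M1 cells (2000/well) generates IP1. Compounds that block IMPase raise IP1 and so reduce the FRET signal from Eu-anti-IP1 and d2-IP1 after a 10 min room-temperature lysis.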
PNC assembly inh: perinucleolar compartment assembly inhibition. PC3M PTB-GFP, PNC prevalence imaging, 16 h; hits give low values. activity change (PNC), negative = inhibition, % at 10 µM. actives 3.1% (n = 140,000). AID 2417;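 active = readout at or below -70, meaning at least 70% loss of cells showing the perinucleolar compartment, a nuclear body marking cancer cells; inconclusive = readout between -30 and a set limit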;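 note: plate controls were DMSO wells for no effect and camptothecin positive control wells for full effect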
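PC3M cells stably expressing PTB-GFP, 750–1000 cells/well, treated 16 h at 37 °C with compound (23 nl of library stock), in duplicate. After paraformaldehyde fixation and Hoechst stain, imaged at 20x; PNC prevalence scored by image analysis.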
HPGD inh: inhibitors of human 15-hydroxyprostaglandin dehydrogenase (HPGD); purified HPGD, NADH fluorescence kinetic, PGE2 substrate; P15428; actives 4.3% (n = 150,000); Potency, µM, without a hit: top-dose activity change, negative = inhibition, hits mostly inhibitors; AID 894; active = well fitted inhibition curve with a large enough effect, not every such curve was filed as active; inconclusive = small, poorly fitted or top-dose-only effect, or another doubt; inactive = no such curve, though single readings can be large or run the other way; note: potency is the fitted concentration of half-maximal effect
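20 nM HPGD preincubated 15 min at room temperature with compound in 50 mM Tris-HCl pH 8, 0.01% Tween 20. Started with 1 mM NAD+ and 30 uM prostaglandin E2; NADH fluorescence (360/450 nm) read 5 times over 30-s intervals, last minus first.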
ALOX15B inhib: blocks human 15-lipoxygenase 2 activity. purified 15hLO-2, xylenol orange hydroperoxide absorbance. actives 0.56% (n = 110,000). O15296. Potency, µM (highest dose often 57.1 µM), for the others: at the top dose activity change, negative = inhibition, actives largely listed as inhibitors. AID 881; note: potency is the fitted concentration of half-maximal effect; nearly all actives have a fitted effect of over 60% in size
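Enzyme 50 nM, AA 45 uM, 25 mM Hepes pH 7.5 + 0.01% Triton X-100; cpd preinc 15 min RT, rxn 90 min RT; stop/detect with 200 uM XO + 300 uM Fe(II) in 50 mM H2SO4, 30 min; A573/A405.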
ALOX12 inhib: inhibitors of human 12-lipoxygenase (ALOX12); Potency, µM (series often up to 57.1 µM), without a hit: top-dose activity change, negative = inhibition, usual class: inhibitors; actives 0.12% (n = 150,000); purified 12-hLO, xylenol orange hydroperoxide absorbance; P18054; note: potency is the fitted concentration of half-maximal effect; nearly all actives have a fitted effect of over 55% in size
Target sequence (P18054 whole entry, looked up): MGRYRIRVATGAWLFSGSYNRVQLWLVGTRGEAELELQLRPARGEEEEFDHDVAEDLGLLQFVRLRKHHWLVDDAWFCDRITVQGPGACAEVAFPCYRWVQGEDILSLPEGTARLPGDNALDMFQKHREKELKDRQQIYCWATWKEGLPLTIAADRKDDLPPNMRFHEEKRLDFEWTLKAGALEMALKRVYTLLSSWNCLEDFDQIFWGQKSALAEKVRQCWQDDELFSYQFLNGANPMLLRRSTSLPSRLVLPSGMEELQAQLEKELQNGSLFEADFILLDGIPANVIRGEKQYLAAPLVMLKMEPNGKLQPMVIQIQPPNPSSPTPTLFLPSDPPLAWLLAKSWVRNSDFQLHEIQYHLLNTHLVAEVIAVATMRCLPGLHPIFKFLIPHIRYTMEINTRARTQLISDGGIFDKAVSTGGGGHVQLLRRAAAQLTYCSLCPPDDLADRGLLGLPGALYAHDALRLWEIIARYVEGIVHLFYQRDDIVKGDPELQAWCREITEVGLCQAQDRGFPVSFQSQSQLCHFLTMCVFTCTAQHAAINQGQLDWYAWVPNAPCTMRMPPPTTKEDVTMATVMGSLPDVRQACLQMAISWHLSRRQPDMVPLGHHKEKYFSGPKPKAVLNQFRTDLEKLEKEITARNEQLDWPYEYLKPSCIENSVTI
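Hydroperoxide formation by human 12-lipoxygenase from 40 uM arachidonic acid was followed colorimetrically via ferric-xylenol orange complex, using the 573/405 nm absorbance ratio. Enzyme concentration was 150 nM, with 30 min reaction at room temperature.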
* marks the source's active call; other numbers are inactive results; ? = inconclusive; . = not tested or not shown; [ ] = remark or other dose. Unless noted, calls come from the whole dose curve; as a rule, active = well fitted curve in the direction sought with a large enough effect; inconclusive = small, poorly fitted or top-dose-only effect, or another doubt; inactive = no such curve, though single readings can be large; an effect the other way counts as inactive or inconclusive. Unless noted, % is set by controls: 0 for no effect and ±100 for the full control effect.

SMILES	IMPase Li cell	IMPase inh	PNC assembly inh	HPGD inh	ALOX15B inhib	ALOX12 inhib
CN1CCN(C(=O)c2ccc(-n3c(=O)c(=O)[nH]c4ccccc43)cc2)CC1	.	.	.	-2%	.	-1%
Cn1c(=O)n(C)c2cc(N3CCCCC3)c(NC(=O)c3c(F)cccc3F)cc21	.	0	.	.	.	.
O=C(Nc1ccc2oc(-c3cccnc3)nc2c1)c1ccc(-c2ccccc2OC(F)(F)F)o1	.	-14	.	.	.	.
COC(=O)c1cccc(Oc2nc3c(c(=O)n(C)c(=O)n3C)n2C(C)C)c1	?	-10	-97*	-7%	2%	5%
O=C(O)CSc1nc(-c2ccc(Cl)cc2)nc2c1oc1ccccc12	-5%	.	-87*	16µM*	.	7%
O=C(/C=C/c1ccc(Cl)cc1)NC(=S)Nc1ccc(NC(=O)c2ccco2)cc1	4%	-6	-112*	-12%	.	-3%
CCN1CCN(C(=S)c2ccc(Cl)cc2)CC1	13%[38.3 µM]	0	19	10µM*	8%	2%
COc1ccccc1C(=O)NCc1ccc(-c2nc3ccccc3s2)cc1	7%	.	?	18µM*	.	-3%
Cc1cc(C)c(S(=O)(=O)/N=C2/C=C(Sc3ncn[nH]3)C(=O)c3ccccc32)cc1C	40%	.	?	0.89µM*	.	-20%
COc1ccc2c(c1)C(=O)[C@@H](O)[C@H](c1ccc(OC)c(Br)c1)O2	10%	.	-115*	?	.	-2%
O=C(NCCCl)NNc1c(Cl)cc(Cl)cc1Cl	-10%	.	.	.	.	.
O=C1NC(=S)S/C1=C/c1ccc(N2CCOCC2)o1	-10%	.	-14	7.9µM*	.	-28%
O=c1c(-c2cccs2)nc2cncnc2n1Cc1ccccc1	1%	.	.	.	-7%	.
Cc1cc(C(=O)NCc2cccnc2)no1	-4%[38.3 µM]	4	45	-9%	-2%	2%
O=C(COc1ccc(Cl)cc1Cl)Nn1c(=S)[nH]c2ncccc2c1=O	6%	-1	?	28µM*	.	5%
Nc1nc(Nc2ccccc2)nc2c1ncn2[C@@H]1O[C@@H](CO)[C@H](O)[C@@H]1O	.	2	.	.	5%	-2%
Cc1ccccc1Nc1c(-c2ccc(N3CCOCC3)cc2)nc2ccc(Cl)cn12	.	-7	.	.	.	.
COc1ccc(-c2nc3cnc(N4CCN(C)CC4)nc3n(C)c2=O)cc1	10%	.	.	.	-9%	.
c1ccc2c[n+](Cc3ccnc4ccccc34)ccc2c1	19%	.	.	-5%	-3%[11.4 µM]	1%[11.4 µM]
O=C(Nc1ccc(N2C(=O)C3C4C=CC(C4)C3C2=O)cc1)Nc1cccnc1 (stereo not given)	16%[38.3 µM]	-2	-25	18µM*	0%	-2%
CCCCCCCCCCCCCCC1CO1 (stereo not given)	3%	.	.	-2%	3%	-1%
Cc1cc(OCC(=O)Nc2sc3c(c2C#N)CCC(C)C3)ccc1Cl (stereo not given)	.	-2	.	.	.	.
COC(=O)[C@@]1(Cc2ccc(OC)cc2)[C@H]2c3cc(C(=O)N4CCCC4)n(CCc4c[nH]c5cc(F)ccc45)c3C[C@H]2CN1C(=O)c1ccccc1	3%	.	.	-8%	-4%	-18%
Cc1ccc(-c2cc(C(=O)OCC(=O)c3ccccc3)c3cccc(Cl)c3n2)cc1	.	-4	.	.	.	.
O=C(Nc1nccs1)c1ccc(COc2ccc(F)cc2)o1	?	-3	31	14µM*	30%	-3%
SMILES	IMPase Li cell	IMPase inh	PNC assembly inh	HPGD inh	ALOX15B inhib	ALOX12 inhib
Cc1cc(N2C(=O)C(O)=C(C(=O)c3cccs3)C2c2ccccc2)no1 (stereo not given)	14µM*	?	34	-2%	33%	6%
CC1CCc2c(sc(NC(=O)Cc3ccccc3)c2C(=O)Nc2ccc(Cl)cc2)C1 (stereo not given)	.	-1	.	.	.	.
COc1ccccc1CNC(=O)c1cccc(C)c1[N+](=O)[O-]	15%	-5	-15	18µM*	.	5%
COc1ccccc1NC(c1ccc(Cl)cc1)c1nnc(-c2cccc(F)c2)o1 (stereo not given)	.	-1	.	.	.	.
N[C@@H](CCCCO)C(=O)O	4%	.	.	-11%	-4%[11.4 µM]	-4%[11.4 µM]
CCCOc1ccc(/C=C/C(=O)Nc2sc(C)c(C)c2C(=O)OCC)cc1OC	.	-2	.	.	.	.
